# Shown are actives, neighbours in structure and some others; about 3.2% of the full set was active somewhere.
# Tau ThT inhib: inhibitors of human tau fibril formation, thioflavin T binding; Potency, µM (titrated, usually from 57.4 µM), for inactives: top-dose activity, negative = inhibition, actives largely listed as inhibitors; AID 1460; 270,000 compounds, 2.1% hits; recombinant tau K18 P301L, heparin-induced fibrillization, ThT fluorescence; P10636; further: nearly all actives have a fitted effect of over 55% in size
# Target sequence (P10636 561-689 P618L limits assumed): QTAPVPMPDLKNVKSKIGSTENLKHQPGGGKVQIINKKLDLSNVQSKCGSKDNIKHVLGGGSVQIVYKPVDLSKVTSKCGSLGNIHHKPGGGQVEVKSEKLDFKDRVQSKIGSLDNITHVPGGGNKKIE
#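 ThT emission at 510 nm, taken 1 hr after adding 30 uM dye, quantifies aggregates formed when 20 uM heparin acts on human tau K18 P301L for 6 hr at 37 C.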
# Tau fibril FP: inhibitors of human tau fibril formation. Potency, µM (highest dose often 57.7 µM), without a hit: top-dose activity, negative = inhibition, usual class: inhibitors. 280,000 compounds, 0.39% hits. AID 1468. K18 P301L tau heparin fibrillization, Alexa594 FP, 6 h; further: nearly all actives have a fitted effect of over 55% in size
#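 Quantitative HTS format: compounds meet 15 uM recombinant K18 P301L tau and Alexa 594-tau tracer in 100 mM sodium acetate pH 7; 20 uM heparin triggers fibrillization at 37 C over 6 hr; FP gives the signal.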
# TR SRC2 fluor cs: alters Texas Red total fluorescence, flagging assay interference | TRb/SRC2 Texas Red total fluorescence interference | Potency, µM (highest dose often 106 µM), for inactives: at the highest dose fluorescence change, negative = quenching | 280,000 compounds, 0.29% hits | AID 1479; active means well fitted curve in either direction with a large enough effect; inconclusive means small, poorly fitted or top-dose-only effect
#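 Flags fluorescent or light-absorbing compounds by total fluorescence, S + 2P, at 555 nm excitation and 632 nm emission. Mixture: 20 nM Texas Red SRC2 peptide, 0.6 uM human TRb LBD, 1 uM T3, 5% DMSO; compound exposure 5 h at ambient temperature.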
# GoLoco inh red: blocks human Gai1 binding to RGS12 GoLoco peptide, red readout; P63096; Gai1:RGS12 GoLoco peptide FP, rhodamine, 10 min; 230,000 compounds, 0.44% hits; Potency, µM (series often up to 61.6 µM), inactives show at the highest dose activity, negative = inhibition, usual class: inhibitors; active means well fitted inhibition curve with a large enough effect, not every such curve was filed as active; inactive means no such curve, though single readings can be large or run the other way; further: nearly all actives have a fitted effect of over 30% in size
# TRb-SRC2 inh: inhibitors of human thyroid hormone receptor beta-SRC2 interaction; TRbeta-SRC2 peptide binding, fluorescence polarization; receptor liganded with 1 µM T3; AID 1469; 280,000 compounds, 0.065% hits; Potency, µM (series often up to 106 µM), for inactives: at the highest dose activity change, negative = inhibition, hits mostly inhibitors; P10828;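 further: plate controls were bound peptide for no effect and peptide without receptor for full effect; nearly all actives have a fitted effect of over 50% in size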
# Target sequence (P10828 whole entry, looked up): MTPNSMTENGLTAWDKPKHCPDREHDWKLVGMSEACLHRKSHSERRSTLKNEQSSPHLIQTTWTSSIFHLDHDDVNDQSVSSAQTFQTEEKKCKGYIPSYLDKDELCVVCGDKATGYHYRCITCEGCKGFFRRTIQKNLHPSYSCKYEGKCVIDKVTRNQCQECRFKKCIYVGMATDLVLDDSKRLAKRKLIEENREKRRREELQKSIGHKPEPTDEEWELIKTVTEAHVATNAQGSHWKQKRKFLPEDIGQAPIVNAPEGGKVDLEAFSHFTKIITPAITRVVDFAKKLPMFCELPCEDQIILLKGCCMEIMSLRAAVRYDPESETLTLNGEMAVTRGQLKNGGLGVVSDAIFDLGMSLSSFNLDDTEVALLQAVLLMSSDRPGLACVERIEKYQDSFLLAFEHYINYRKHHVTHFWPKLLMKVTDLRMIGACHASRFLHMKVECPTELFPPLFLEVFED
#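 Polarization signal, normalized between peptide-alone and full complex controls, measured compound effects on T3-liganded human TRb LBD (0.6 uM) binding 20 nM Texas Red SRC2 peptide after 5 hr.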
# Tau fluor cs: counter-screen for tau fibril formation inhibitors; Potency, µM (doses to about 57.7 µM), for inactives: at the top dose activity change, negative = decrease; AID 1463; tau K18 P301L Alexa594 fluorescence, heparin fibrillization; 280,000 compounds, 0.93% hits; further: nearly all actives have a fitted effect of over 55% in size
#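 Human tau K18 P301L (15 uM unlabeled, 0.24 uM Alexa 594-labeled) in 100 mM sodium acetate pH 7 with 20 uM heparin, 6 hr at 37 C. ThT 30 uM added, 1 hr ambient; Alexa 594 FP and total fluorescence read at 555/632 nm.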
# Active calls of the source: *; u = inconclusive; x = no result given; [ ] = remark or other dose. Unless noted, the call rests on the fitted dose curve; in most records, active means well fitted curve in the direction sought with a large enough effect; inconclusive means small, poorly fitted or top-dose-only effect, or another doubt; inactive means no such curve, though single readings can be large; an effect the other way counts as inactive or inconclusive. Unless noted, on the % scale 0 is the no-effect control and ±100 the full control effect; potency means the concentration at half of the fitted maximal effect.
SMILES,Tau ThT inhib,Tau fibril FP,TR SRC2 fluor cs,GoLoco inh red,TRb-SRC2 inh,Tau fluor cs
C/C(C/C(C)=C1/SC(=S)NC1=O)=C1\SC(=S)NC1=O,15.8µM*,-1.1%,-1.2%,9.5%,5.8%,-25.1%
Cc1ccccc1C(=O)Nc1ccc(-c2nc3ccc(C(=O)c4ccccc4)cc3[nH]2)cc1,-4.5%,28.2µM*,-1.7%,5.3%,-11.3%,u
CC/C=C\C/C=C\C/C=C\C/C=C\C/C=C\C/C=C\CCC(=O)O[C@H](COCCCCCCCCCCCCCCCC)COP(=O)([O-])OCC[N+](C)(C)C,-11.1%,-8.4%,0.5%,0.3%,4.4%,-7.0%
O=C(NS(=O)(=O)c1ccc(F)cc1)O[C@@H]1C(=O)c2cc(Br)ccc2O[C@H]1c1ccc2c(c1)OCO2,u,u,-3.0%,-2.6%,10.0%,-13.3%
O=C1/C(=C/c2ccco2)CCC1C1CCCC1 (stereo unspecified),u,-7.3%,-0.4%,35.8%,0.6%,-17.9%
C[C@@H](c1ccccc1)N1C(=O)[C@H]2[C@@H]3[C@H](O)C=CC(=O)[C@H]3CC[C@H]2C1=O,-11.2%[11.5 µM],-0.5%[11.6 µM],-3.8%[11.2 µM],x,-2.8%[11.2 µM],-3.1%[11.6 µM]
Cc1cc2c(NC(=O)Nc3ccc(C(C)(C)C)cc3)cccc2nn1,-14.6%,35.5µM*,5.9%,-4.1%,-21.6%,15.8µM*[quencher]
CCNC(=S)N1CCN(c2ccc([N+](=O)[O-])cc2)CC1,5.62µM*,2.2%,0.3%,7.9%,4.1%,-5.2%
CC1=NNC(=O)/C1=C\c1cn(-c2ccccc2)nc1-c1cccs1,u,8.8%,-0.4%,7.9%,5.6%,-9.9%
COc1ccc(Nc2nc(-c3cccs3)nc3ccccc23)cc1,u,15.0%,-4.2%,9.3%,9.4%,10µM*[quencher]
Cc1oc(-c2ccccc2)cc1C(=O)Nc1cccc(/C=C\C(=O)O)c1,-9.6%,1.8%,-0.3%,2.8%,-5.3%,-10.9%
COC(=O)C1=C(C)N(Cc2ccccc2)C2=C(C(C)=O)C(c3ccccc3)[C@@](O)(C(=O)OC)C(=O)N2C1c1ccccc1 (stereo partly specified),u,u,-1.1%[11.2 µM],x,-0.7%[11.2 µM],-8.1%[11.6 µM]
Cc1nc2cnc(N3CCOCC3)nc2n(CCc2ccccc2)c1=O,x,x,x,30.7%,x,x
COc1ccc(S(=O)(=O)Cc2ccc(C(=O)NC3CCCCC3)o2)cc1,-16.1%,-2.8%,5.62µM*[quencher],x,-24.1%,-20.7%
O=c1c(-c2ccc(O)cc2)coc2cc(O[C@@H]3O[C@H](CO)[C@@H](O)[C@H](O)[C@H]3O)cc(O)c12,x,x,0.0%,x,-6.0%,x
C=CCn1c(C(CC)CC)nc2ccccc21,4.3%,-2.3%,-0.2%,3.8%,-1.6%,4.6%
Cc1ccc([N+](=O)[O-])cc1NC(=S)NC(=O)C(C)(C)C,-2.2%,-0.8%,0.5%,-0.1%,12.9%,-4.1%
CC(=O)OCC(NC(=O)C(COCc1ccccc1)NC(=O)OC(C)(C)C)C1OC(n2cc(C)c(=O)[nH]c2=O)C(OC(C)=O)C1OC(C)=O (stereo unspecified),x,x,0.0%,x,0.9%,x
CCOC(=O)c1c(NC(=O)CSc2c[nH]c3ccccc23)sc2c1CCCC2,3.0%,0.8%,-1.6%,-3.0%,0.9%,-5.0%
CCN1/C(=C/c2ccc3cccc(C)c3[n+]2CC)Sc2ccccc21,u,u,-0.8%,-3.2%,-0.1%,17.9%
CN(C)c1ccc2c(O)cc(=O)n(C)c2c1,25.1µM*,22.4µM*,-4.6%,7.6%,u,-27.0%
CO[C@H]1COC(=O)[C@@H](C)COC(=O)[C@@H](COCc2ccccc2)NC(=O)C/C=C\[C@H]1C,-10.0%[11.5 µM],4.0%[11.6 µM],0.5%[11.2 µM],x,0.2%[11.2 µM],-7.0%[11.6 µM]
CC(C)(C)C1=CC=C(C(C)(C)C)C(=O)C1=O,17.8µM*,17.8µM*,0.8%,-31.1%,3.6%,u
CCCCC(=O)N1C/C=C\C(c2ccc(OC)cc2)N(Cc2ccc(F)cc2)C(=O)C1Cc1ccccc1 (stereo unspecified),x,x,-0.7%,x,0.9%,x
CCOc1ccc(CNS(=O)(=O)c2ccc(-c3coc(C)n3)cc2)cc1,-3.5%,-5.8%,0.0071µM*[quencher],x,-10.8%,-6.1%
C=CC1=C2C=C(C3CC3)N(CCCCO)C=C2C(=O)C(C)(OC(=O)c2ccco2)C1=O (stereo unspecified),u,u,0.1%[11.2 µM],-12.6%[14.2 µM],-1.4%[11.2 µM],-9.0%[11.6 µM]
CN(C)c1ccc(O)c2c1C[C@@H]1C[C@H]3C(N(C)C)C(=O)C(C(N)=O)=C(O)[C@@]3(O)C(=O)C1=C2O (stereo partly specified),u,-9.2%,-4.2%,-2.3%,0.8%,-16.2%

# Screening results (PubChem)
